Some targets named below: RELARELA (p65 homodimer) (Homo sapiens, UniProt Q04206 1-307); p50p50 homodimer (Homo sapiens, UniProt P19838 7-356); RELB subunit;p50 subunit (Homo sapiens;Homo sapiens, UniProt Q01201;P19838 120-401;7-356).
Holding throughout (test): protein binding microarray; high values mean tight binding
What all share (settings): dsDNA, one strand shown

In a further experiment the target is T1, p52p52 homodimer (Homo sapiens, UniProt Q00653 4-332).
T1 sequence: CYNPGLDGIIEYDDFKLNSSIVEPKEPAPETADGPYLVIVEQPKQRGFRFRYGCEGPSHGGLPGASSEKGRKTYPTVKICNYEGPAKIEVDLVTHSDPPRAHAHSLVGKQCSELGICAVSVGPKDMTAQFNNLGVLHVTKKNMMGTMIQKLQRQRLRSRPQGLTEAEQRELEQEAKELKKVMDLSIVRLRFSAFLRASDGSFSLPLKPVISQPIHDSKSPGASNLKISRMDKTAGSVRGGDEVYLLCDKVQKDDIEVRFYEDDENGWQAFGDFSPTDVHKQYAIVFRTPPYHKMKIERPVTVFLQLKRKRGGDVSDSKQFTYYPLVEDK

Experiment [1] concerns the target RELA (p65) subunit of heterodimer;p50 subunit (Homo sapiens;Homo sapiens, UniProt Q04206;P19838 1-307;7-356).
The target in experiment [2] is RELA (p65) subunit of heterodimer;p52 subunit (Homo sapiens;Homo sapiens, UniProt Q04206;Q00653 1-307;4-332).
The target in another experiment is T2, RELB subunit;p52 subunit (Homo sapiens;Homo sapiens, UniProt Q01201;Q00653 120-401;4-332).
T2 sequence 1: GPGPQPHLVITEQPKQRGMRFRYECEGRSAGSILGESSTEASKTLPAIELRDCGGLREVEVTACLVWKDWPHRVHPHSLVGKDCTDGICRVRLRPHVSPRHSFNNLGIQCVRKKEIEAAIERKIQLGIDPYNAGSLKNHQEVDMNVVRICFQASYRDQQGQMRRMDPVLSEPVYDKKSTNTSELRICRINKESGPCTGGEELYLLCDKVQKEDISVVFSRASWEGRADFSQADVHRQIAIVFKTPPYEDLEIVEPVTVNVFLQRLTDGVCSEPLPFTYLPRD
T2 sequence 2: T1 sequence

In experiment [3] the target is C-Rel subunit;p50 subunit (Homo sapiens;Homo sapiens, UniProt Q04864;P19838 1-285;7-356).
Experiment [4] deals with T3, C-Rel subunit;p52 subunit (Homo sapiens;Homo sapiens, UniProt Q04864;Q00653 1-285;4-332).
T3 sequence 1: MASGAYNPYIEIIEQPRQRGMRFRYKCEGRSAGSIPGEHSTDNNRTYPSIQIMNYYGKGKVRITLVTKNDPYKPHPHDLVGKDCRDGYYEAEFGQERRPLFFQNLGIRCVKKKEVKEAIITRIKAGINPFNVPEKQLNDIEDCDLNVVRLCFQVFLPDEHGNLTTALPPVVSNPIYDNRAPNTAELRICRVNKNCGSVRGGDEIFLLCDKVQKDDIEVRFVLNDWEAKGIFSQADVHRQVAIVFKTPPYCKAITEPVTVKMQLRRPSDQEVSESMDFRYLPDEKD
T3 sequence 2: T1 sequence

Sequence of p50p50 homodimer (P19838 7-356): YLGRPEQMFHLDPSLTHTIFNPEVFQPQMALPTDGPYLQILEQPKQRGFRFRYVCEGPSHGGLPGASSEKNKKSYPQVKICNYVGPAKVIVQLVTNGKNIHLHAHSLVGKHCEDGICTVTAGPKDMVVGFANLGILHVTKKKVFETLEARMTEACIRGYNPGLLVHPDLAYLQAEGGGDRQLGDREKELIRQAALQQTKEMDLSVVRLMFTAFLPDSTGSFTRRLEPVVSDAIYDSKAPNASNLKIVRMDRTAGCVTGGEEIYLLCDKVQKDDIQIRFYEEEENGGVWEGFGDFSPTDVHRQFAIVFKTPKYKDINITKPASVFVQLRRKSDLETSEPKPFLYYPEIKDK
Sequence of RELA (p65) subunit of heterodimer;p50 subunit (Q04206 1-307, chain 1 of 2): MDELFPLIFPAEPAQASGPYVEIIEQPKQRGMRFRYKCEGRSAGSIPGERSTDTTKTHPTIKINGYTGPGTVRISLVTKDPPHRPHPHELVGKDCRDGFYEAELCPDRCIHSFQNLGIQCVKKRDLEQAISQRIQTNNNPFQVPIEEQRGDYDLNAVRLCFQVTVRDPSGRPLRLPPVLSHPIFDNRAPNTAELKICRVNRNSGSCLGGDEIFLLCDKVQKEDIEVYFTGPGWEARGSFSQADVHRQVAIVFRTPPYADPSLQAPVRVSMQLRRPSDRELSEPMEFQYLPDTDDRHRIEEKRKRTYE
Sequence of RELA (p65) subunit of heterodimer;p50 subunit (P19838 7-356, chain 2 of 2): as the sequence (P19838 7-356) above
Sequence of RELARELA (p65 homodimer) (Q04206 1-307): as the sequence (Q04206 1-307, chain 1 of 2) above

On to GGGGAATTCCC, for which the binding signal with RELARELA (p65 homodimer) was determined as 4.86 z-score; with p50p50 homodimer, 2.07 z-score; with p52p52 homodimer, 3.41 z-score; in experiment [1], 3.6 z-score; in [2], 3.73 z-score; with RELB subunit;p50 subunit, 3.87 z-score. Further, the binding signal with RELB subunit;p52 subunit stood at 3.85 z-score; in experiment [3], 3.14 z-score; in [4] it was 4.19 z-score.

Take GAGAGCGCCCT: the binding signal with RELARELA (p65 homodimer) is -0.857 z-score; with p50p50 homodimer it was -1.91 z-score; in the experiment with p52p52 homodimer it was -0.661 z-score; in experiment [1], -0.903 z-score; in [2], -1.01 z-score; with RELB subunit;p50 subunit it was -1 z-score. Besides, the figures for the binding signal (with RELB subunit;p52 subunit; in [3]; in experiment [4]) were -0.95 z-score, -1.31 z-score and -0.822 z-score, respectively.

Regarding CGGTTTACCCC, the binding signal in the experiment with RELARELA (p65 homodimer) was determined as 0.939 z-score; with p50p50 homodimer, 0.564 z-score; with p52p52 homodimer, 0.746 z-score; in experiment [1] it was 0.807 z-score; in experiment [2], 1.01 z-score; with RELB subunit;p50 subunit, 0.667 z-score. For the same sequence, the binding signal with RELB subunit;p52 subunit is 1.16 z-score; in [3], 1.04 z-score; in [4], 1.04 z-score.

For the sequence AAGTATTCCCT, the binding signal was determined as 0.729 z-score with RELARELA (p65 homodimer); 0.846 z-score with p50p50 homodimer; 0.794 z-score with p52p52 homodimer; 0.606 z-score in experiment [1]; 0.612 z-score in experiment [2]; 0.683 z-score with RELB subunit;p50 subunit. Moreover, the binding signal stood at 0.852 z-score with RELB subunit;p52 subunit, 0.812 z-score in experiment [3] and 0.523 z-score in experiment [4].

On to AGAATAATCCT, for which the binding signal with RELARELA (p65 homodimer) is -0.568 z-score; in the experiment with p50p50 homodimer, -1.24 z-score; with p52p52 homodimer it was -0.591 z-score; in [1], -0.939 z-score; in [2] it was -0.846 z-score; in the experiment with RELB subunit;p50 subunit, -0.98 z-score. Moreover, the binding signal is -0.603 z-score with RELB subunit;p52 subunit, -0.925 z-score in experiment [3] and -0.909 z-score in [4].

In the case of CGAAATCCCCC, the binding signal with RELARELA (p65 homodimer) amounted to 1.7 z-score; in the experiment with p50p50 homodimer, 1.64 z-score; in the experiment with p52p52 homodimer it was 2.27 z-score; in experiment [1], 2.33 z-score; in [2] it was 2.13 z-score; in the experiment with RELB subunit;p50 subunit, 2.58 z-score. The binding signal is 2.42 z-score with RELB subunit;p52 subunit, 1.83 z-score in experiment [3] and 2.36 z-score in [4].

AGGGGAGTCCT: the binding signal with RELARELA (p65 homodimer) was found to be 0.691 z-score; in the experiment with p50p50 homodimer, 0.962 z-score; in the experiment with p52p52 homodimer, 1.64 z-score; in experiment [1], 0.872 z-score; in experiment [2] it was 1.1 z-score; in the experiment with RELB subunit;p50 subunit, 0.907 z-score. Moreover, the binding signal came out at 0.881 z-score in the experiment with RELB subunit;p52 subunit, 0.64 z-score in experiment [3] and 0.78 z-score in experiment [4].

Consider CAAGAAACCCT, for which the binding signal was -0.512 z-score in the experiment with RELARELA (p65 homodimer); -0.321 z-score with p50p50 homodimer; -0.245 z-score with p52p52 homodimer; -0.525 z-score in [1]; -0.264 z-score in experiment [2]; -0.492 z-score with RELB subunit;p50 subunit. Also, the binding signal is -0.353 z-score with RELB subunit;p52 subunit, -0.467 z-score in experiment [3] and -0.305 z-score in experiment [4].

Take AAGTATGCCCC: the binding signal with RELARELA (p65 homodimer) is 0.441 z-score; in the experiment with p50p50 homodimer it was 0.0869 z-score; in the experiment with p52p52 homodimer, -0.0889 z-score; in [1] it was 0.289 z-score; in experiment [2], 0.0585 z-score; with RELB subunit;p50 subunit it was 0.197 z-score. The binding signal with RELB subunit;p52 subunit is 0.2 z-score; in experiment [3], 0.628 z-score; in experiment [4] it was 0.354 z-score.

On to CAAGAGTCCCC, for which the binding signal worked out at 0.465 z-score with RELARELA (p65 homodimer); 1.31 z-score in the experiment with p50p50 homodimer; 1.01 z-score in the experiment with p52p52 homodimer; 1.4 z-score in experiment [1]; 1.06 z-score in experiment [2]; 1.44 z-score with RELB subunit;p50 subunit. Further, the binding signal with RELB subunit;p52 subunit came to 1.28 z-score; in experiment [3], 0.916 z-score; in [4], 0.77 z-score.

For AAAAGGGCCCT, the binding signal with RELARELA (p65 homodimer) is -0.729 z-score; in the experiment with p50p50 homodimer, -0.423 z-score; in the experiment with p52p52 homodimer it was -0.373 z-score; in experiment [1], -0.762 z-score; in [2], -0.52 z-score; with RELB subunit;p50 subunit, -0.464 z-score. The binding signal is -0.386 z-score with RELB subunit;p52 subunit, -1.07 z-score in experiment [3] and -0.406 z-score in experiment [4].

As for CGGTTCCCCCC, the binding signal in the experiment with RELARELA (p65 homodimer) amounted to 0.357 z-score; in the experiment with p50p50 homodimer it was 1.52 z-score; with p52p52 homodimer it was 1.57 z-score; in [1], 2.24 z-score; in [2], 1.89 z-score; with RELB subunit;p50 subunit, 2.3 z-score. For the same sequence, the binding signal in the experiment with RELB subunit;p52 subunit is 2.23 z-score; in experiment [3], 1.85 z-score; in experiment [4], 1.73 z-score.

AAGGAACCCCT: the binding signal with RELARELA (p65 homodimer) is -0.469 z-score; in the experiment with p50p50 homodimer, 0.961 z-score; in the experiment with p52p52 homodimer, 0.532 z-score; in experiment [1] it was 0.281 z-score; in experiment [2], 0.861 z-score; in the experiment with RELB subunit;p50 subunit it was 0.479 z-score. Besides, the figures for the binding signal (with RELB subunit;p52 subunit; in experiment [3]; in [4]) were 0.874 z-score, 0.215 z-score and 0.603 z-score, respectively.

With AAGGGTTTCCC, the binding signal with RELARELA (p65 homodimer) was determined as 2.18 z-score; in the experiment with p50p50 homodimer, 0.668 z-score; with p52p52 homodimer, 1.31 z-score; in experiment [1], 1.15 z-score; in [2], 1.43 z-score; with RELB subunit;p50 subunit it was 0.696 z-score. Besides, the binding signal with RELB subunit;p52 subunit worked out at 1.17 z-score; in experiment [3], 1.07 z-score; in experiment [4], 1.57 z-score.

For GAATATCCCCC, the binding signal with RELARELA (p65 homodimer) is 0.817 z-score; with p50p50 homodimer, 1.35 z-score; with p52p52 homodimer, 1.71 z-score; in experiment [1] it was 1.94 z-score; in [2] it was 1.64 z-score; in the experiment with RELB subunit;p50 subunit, 1.97 z-score. Also, the results for the binding signal (with RELB subunit;p52 subunit; in [3]; in [4]) were 1.9 z-score, 1.33 z-score and 1.58 z-score, respectively.

For the origin of these results see publication PMC3218832.
